Screens deposited in PubChem by several laboratories.
Sampled rows, rich in hits. Any-hit rate of the full collection: about 4.4%.
TIM10 inh = growth inhibitors of isogenic TIM10 control yeast, primary screen, counter-screen for tim10-1 yeast inhibitor project, luminescence, uHTS. inhibition, % at 10 µM. actives 1.4% (n = 330,000). S. cerevisiae TIM10 strain growth, BacTiter-Glo luminescence, 24 h;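 active means inhibition of 40% or more at the single tested concentration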;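 further: wild-type TIM10 isogenic control strain grown at permissive 25 °C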
tim23-1 inh = growth inhibitors of tim23-1 mutant yeast, primary screen, luminescence, uHTS; inhibition, % at 20 µM; S. cerevisiae tim23-1 growth, BacTiter-Glo luminescence, 24 h; actives 1.3% (n = 330,000);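 active means growth inhibition of the mutant yeast at or above 50%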;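 further: temperature-sensitive mutant grown at 25 °C; plate controls were DMSO-treated mutant yeast for no effect and medium wells lacking yeast for full effect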
Mot1-301 SUMO = yeast Mot1-301 growth rescue at high temperature, primary screen, SUMOylation pathway inhibitor project, S. cerevisiae, ATP luminescence, 38.5C | S. cerevisiae Mot1-301 growth rescue; percent above DMSO median, 100 means doubled | growth rescue, % at 18.8 µM | actives 1% (n = 320,000) | AID 2716, 2010;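 active means every valid replicate shows activation above 250% relative to neutral control wells; inactive means the rest, any valid replicate at or below 250%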;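 further: OY570 slx delta 5 strain wells were the positive control but not used for scaling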
tim10-1 inh = growth inhibitors of tim10-1 mutant yeast, primary screen, luminescence, uHTS; AID 463190, 2010; inhibition, % at 20 µM; actives 2.2% (n = 330,000); S. cerevisiae tim10-1 ts strain growth, BacTiter-Glo, 24 h;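 active means inhibition of at least 40%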;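 further: mutant grown at 25 °C; 0% = DMSO wells with yeast and 100% = wells holding no yeast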
PfHsp90 set2 = growth inhibition of PfHsp90-expressing yeast, primary screen, antimalarial PfHsp90 inhibitor project, S. cerevisiae, BacTiter-Glo luminescence, single point, set 2; actives 0.32% (n = 310,000); inhibition, % at 9.4 µM; BacTiter-Glo ATP, 48 h; yeast lacking PDR1 and PDR3 efflux regulators;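 active means every replicate shows inhibition above about 80%, whatever the replicate mean, limit read from the data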;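 further: 0% = DMSO neutral controls and 100% = 20 µM radicicol positive controls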
tim10-1 confirm = growth inhibitors of tim10-1 mutant yeast, confirmation, single concentration, luminescence, S. cerevisiae; shares compounds with tim10-1 inh; S. cerevisiae tim10-1 ts strain growth, BacTiter-Glo, 24 h; inhibition, % at 20 µM; actives 56% (n = 7,400); AID 463213, 2010;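 active means inhibition of yeast growth at or above a set limit in either of two repeat tests at 20 µM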;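 further: tim10-1 mutant grown at permissive 25 °C to find synthetic lethal compounds; 0% = DMSO yeast wells and 100% = medium wells without yeast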
TIM10 conf = growth inhibitors of wild-type TIM10 yeast, confirmation, counter-screen for tim10-1 synthetic lethality project, single concentration, luminescence, S. cerevisiae. S. cerevisiae tim10 strain growth, BacTiter-Glo luminescence, 24 h. actives 63% (n = 4,600). shares compounds with TIM10 inh. inhibition, % at 10 µM;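 active means inhibition of yeast growth at or above a set limit in either of two replicates at 10 µM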;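 further: this counterscreen used the strain with wild-type TIM10; 0% = yeast with DMSO and 100% = medium wells lacking yeast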
Starred values were filed as active, the others as inactive; . = no result given.

SMILES	TIM10 inh	tim23-1 inh	Mot1-301 SUMO	tim10-1 inh	PfHsp90 set2	tim10-1 confirm	TIM10 conf
CCN1CCN(CC#CCOc2ccccc2OC)CC1	-6	-2	11	1	-8	.	.
Cn1c(SCCOc2ccccc2Cl)nnc1-c1cccs1	51*	39	12	51*	-17	40*	51*
COc1ccc(/C=C2/CCc3ccccc3C2=O)cc1OC	21	41	6	17	-34	.	.
N/C(=N\OC(=O)c1ccccc1Br)c1cccc([N+](=O)[O-])c1	41*	39	-19	79*	-21	84*	54*
CCOC(=O)C1CCN(S(=O)(=O)c2cccc(-c3cn4cccc(C)c4n3)c2)CC1	50*	39	-13	55*	-7	21	-29
Cc1cccc(Cc2cnc(NC(=O)c3ccc(C)o3)s2)c1	45*	48	459	55*	-14	40*	48*
Cc1cn2nc(N)c3ccccc3c2n1	3	-3	-1	7	-2	.	.
Cc1cccc(NS(=O)(=O)c2cccc(C(=O)N3CCN(C/C=C/c4ccccc4)CC3)c2)c1	-1	1	0	-6	-1	.	.
Cc1ccc2c(c1)nnn2C1CCN(C(=O)C23CC4CC(CC(C4)C2)C3)CC1	42*	44	15	60*	.	41*	38*
O=C(COC(=O)c1cccs1)Nc1ccc(F)c(F)c1	0	15	-16	-3	-22	.	.
CCc1ccc(/C=C2/C(=O)N(c3ccccc3)C(=S)N2CC(=O)OC)s1	12	42	0	27	13	.	.
CCOC(=O)c1sc(NC(=O)CCN2CCCCCC2)c(C(=O)OCC)c1C	44*	10	14	61*	-2	51*	43*
O=S1(=O)CCOC[C@H](CC2CCCCC2)N1Cc1ccccc1Br	14	22	11	22	-35	.	.
CCc1ccc(NC(=O)c2noc(C(C)C)c2[N+](=O)[O-])cc1	46*	42	54	52*	-27	44*	33*
Cc1ccc([C@@H]2[C@@H]3C(=O)N(c4ccccc4)C(=O)[C@@H]3[C@]3(C)C(=O)N(CC4CC4)CC(=O)N23)o1	-4	1	13	-6	11	.	.
FC(F)(F)c1cccc(NC(=S)Nc2cccc(NC(=S)Nc3cccc(C(F)(F)F)c3)n2)c1	48*	44	16	53*	18	33*	32*
CCCc1[nH]nc2c1C(c1ccsc1)C(C#N)=C(N)O2 (centres undefined)	46*	40	-16	47*	-31	26	16
COC(=O)c1c(N2C(=O)CC(Sc3ccccc3C(=O)O)C2=O)sc2c1CCCC2 (centres undefined)	46*	26	-24	46*	-1	47*	17
Fc1ccc(-c2cc3nc(-c4ccccc4)cc(N4CCOCC4)n3n2)cc1	0	-7	4	2	-19	.	.
O=C(Nc1cccc(S(=O)(=O)N2CCCCC2)c1)Nc1ccc(Cl)cc1Cl	46*	44	.	44*	-2	23	39*
CCOc1ccc(N=c2cc(-c3ccc(OC)cc3)oc3ccccc23)cc1	29	41	8	15	2	.	.
COC(C/C=C/C(=O)[C@H](C)OCc1ccccc1)OC	46*	47	65	52*	-31	48*	46*
COc1ccccc1Nc1nc(Cl)nc(NC(C)(C)C)n1	42*	18	-8	33	-33	.	23
CCc1nc2ccc(C(=O)NCCc3ccc(OC)c(OC)c3)cc2nc1CC	0	22	6	22	2	.	.
COc1ccccc1CNC(=O)CN(C)S(=O)(=O)c1ccc(F)cc1	-3	8	64	1	8	.	.
SMILES	TIM10 inh	tim23-1 inh	Mot1-301 SUMO	tim10-1 inh	PfHsp90 set2	tim10-1 confirm	TIM10 conf
Cc1ccc(C(C(=O)NC2CCCCC2)N(CC2CCCO2)C(=O)CCCC(=O)Nc2ccccn2)cc1 (centres undefined)	5	12	6	7	-42	.	.
CCN(CC)C(=O)c1ccc2c(c1[N+](=O)[O-])C(=O)c1ccccc1C2=O	53*	38	20	60*	.	44*	-26
Cc1cccc(NC(=S)N/N=C2/CCCCc3ccccc32)c1	47*	46	218	51*	-61	37*	4
O=C(COc1cccc(C(F)(F)F)c1)Nc1ccc(S(=O)(=O)N2CCCCC2)cc1	45*	33	14	43*	-6	49*	59*
COc1ccc(C(=O)Nc2ccc(S(=O)(=O)N3CCCCC3)cc2)cc1OC	60*	-4	-8	49*	21	33*	-21
O=C(CCCN1C(=O)/C(=C/c2ccccc2Cl)SC1=S)NCCCN1CCOCC1	44*	38	43	44*	1	41*	46*
COc1ccc(OCC(=O)Nc2ccc(N3CCOCC3)c(Cl)c2)cc1	11	26	9	17	-9	.	.
O=C(N/N=C/c1cc(Br)ccc1OC(=O)c1ccc(Br)cc1)c1ccncc1	20	30	-15	-15	-14	.	.
CN(C)CC[n+]1ccc(C(=O)c2ccccc2)cc1	2	-3	111	-9	1	.	.
Cc1cccc(N(C)Cc2nnc(-c3cccc(Br)c3)o2)c1	1	26	-13	23	-13	.	.
COc1cccc(Oc2nc(N)ncc2[N+](=O)[O-])c1	3	28	17	26	-8	.	.
CCOC(=O)CSCC(=O)N1N=C(c2cccs2)CC1c1ccc(F)cc1 (centres undefined)	41*	42	-12	47*	-15	34*	-11
CC(c1nnnn1C(C)(C)C)N(Cc1cccnc1)Cc1ccccc1Cl (centres undefined)	42*	31	19	50*	2	34*	32*
C/C(=N\NC(=O)c1ccccn1)c1ccc(Cl)cc1	1	9	-9	-9	.	.	.
COc1ccc(C(=O)NCC(=O)OCC(=O)NC2CCCCCC2)cc1	9	23	-6	14	-3	.	.
COc1cc(C(=O)NCC(c2ccc(F)cc2)N2CCOCC2)ccc1OCc1ccccc1Cl (centres undefined)	29	28	6	25	-68	.	.
CSc1cccc(CN2CCC(Oc3ccc(C(=O)N4CCCCC4)cc3)CC2)c1	5	0	29	7	6	.	.
Oc1ccccc1CN1CCC(C(O)(c2ccccc2)c2ccccc2)CC1	51*	19	-27	43*	22	36*	41*
